# Among all 94,000 compounds or so, about 2,100 (2.2%) were called active. Rule as the data show it: active = activity change below about -80%; inconclusive = no clear call, values can overlap the other calls; inactive = above that. Many of the other results were omitted from the sample, so actives are more common in it than they were.
# Assay: P. falciparum Dd2 growth inhibitors, primary screen, SYBR Green fluorescence, single dose replicates (AID 1159554)
# Conditions: 72 h, at 10 µM, hits give low values
row,SMILES,activity change
1,COc1cccc(NC(=O)C[C@H]2CC[C@@H]3[C@@H](COc4ccc(NC(=O)C5CCOCC5)cc4C(=O)N3C)O2)c1,15.2% (inactive)
2,COc1ccc2c3c([nH]c2c1)[C@@H](CO)N(C(=O)Cc1ccccc1)CC31CCN(C)CC1,-55.8% (inactive)
3,COC(=O)C[C@H]1CC[C@@H]2[C@@H](COc3ccc(NC(=O)Nc4ccc(Cl)cc4)cc3C(=O)N2C)O1,9.95% (inactive)
4,CCCC#Cc1ccc([C@H]2[C@H]3CN(C(=O)Nc4cccc(F)c4)CC(=O)N3[C@H]2CO)cc1,-4.18% (inactive)
5,COc1ccc2c3c([nH]c2c1)[C@H](CO)N(CC1CC1)CC31CN(C(=O)Nc2cccc(F)c2)C1,-49.9% (inactive)
6,CCC(=O)N1CC2(C1)CN(Cc1ccccc1Cl)[C@@H](CO)c1[nH]c3cc(OC)ccc3c12,-91.3% (active)
7,COc1ccc2c3c([nH]c2c1)[C@H](CO)N(Cc1ccccc1Cl)CC31CN(C(=O)C2CC2)C1,-92.3% (active)
8,C[C@H](CO)N1C[C@H](C)[C@@H](CN(C)S(=O)(=O)c2ccc([N+](=O)[O-])cc2)OCc2ccccc2-c2c(n(C)c3ccccc23)C1=O,-84.4% (active)
9,COc1cccc(-c2ccc([C@@H]3[C@@H](C#N)N(C(=O)c4ccccn4)[C@H]3CO)cc2)c1,-35.5% (inactive)
10,C[C@H]1CN([C@@H](C)CO)C(=O)c2ccccc2-c2ccccc2CO[C@H]1CN(C)C(=O)Nc1ccc(-c2ccccc2)cc1,-74.8% (inactive)
11,CCNC(=O)C[C@@H]1CC[C@H]2[C@@H](COc3ccc(NC(=O)Cc4cccs4)cc3C(=O)N2C)O1,3.93% (inactive)
12,C[C@H](CO)N1C[C@H](C)[C@@H](CN(C)Cc2ccc(C(=O)Nc3ccccc3N)cc2)Oc2c(NC(=O)c3ccc(-c4nccs4)cc3)cccc2C1=O,-90% (active)
13,Cc1ccc(-c2ccc3c(c2)O[C@@H](CN(C)C(=O)NC(C)C)[C@@H](C)CN([C@H](C)CO)S3(=O)=O)cc1,-34.3% (inactive)
14,C[C@@H]1CN([C@H](C)CO)S(=O)(=O)c2ccc(C#CC3CC3)cc2O[C@H]1CN(C)Cc1ccccc1F,-16.8% (inactive)
15,C[C@@H]1CN([C@@H](C)CO)C(=O)c2cccc(NC(=O)CCCCCC(=O)Nc3ccccc3N)c2O[C@H]1CN(C)C(=O)Nc1ccccc1,-53.7% (inactive)
16,CCCNC(=O)N[C@@H]1CC[C@@H](CCn2cc(C3CC3)nn2)O[C@@H]1CO,12.3% (inactive)
17,O=C(Nc1ccc(F)cc1)N[C@H]1CC[C@H](CCn2cc(C3(O)CCCC3)nn2)O[C@@H]1CO,-25.8% (inactive)

# Reference: PubChem BioAssay AID1159554 (Broad Institute, 2015)
